The source of these data is PubChem BioAssay.

Values joined by “and” are separate entries in the source; they are usually repeats but may differ in a detail not shown here. Equal values may be shown once. Active and inactive are the calls of the source.

One experiment concerns XIP peptide (Xip251-270) binding. As to the kind of experiment: XIP fragment 251-270 binding compounds – biochemical, small-molecule microarray, fluorescence 635/667 nm, 0.1 µg/mL protein, primary screen (AID 1182). The note with it: fluorescent protein binding, 635 nm, higher = more signal, called active from +8 up or from −8 down.
With `COC(=O)C1=C(C)N(Cc2ccccc2)C2=C(C(=O)c3ccccc3)[C@H](c3ccccc3)[C@@](O)(C(=O)OC)C(=O)N2[C@@H]1c1ccccc1`, the composite z-score was -0.149 (inactive) and -0.059 (inactive).

Regarding `CCOC(=O)CCN1C(=O)[C@H]2[C@H]3[C@H](O)[C@H](O)CC(=NNC(=O)OCC)[C@@H]3CC[C@H]2C1=O`, the composite z-score is 0.872 (inactive).

For the molecule `C#CCN1C(/C=C/c2ccccc2)C(=O)OC[C@H]1c1ccccc1` (stereo partly specified), the composite z-score is -0.538 (inactive) and 0.237 (inactive).

On to `Cc1cc2c(nc1C)CCCN2CC(C)ON=C[C@@H](C)[C@H](OCc1ccccc1)C(C)C` (stereo partly specified), for which the composite z-score was -0.144 (inactive).

In the case of `CO[C@H]1COC(=O)CC=C[C@H](C)[C@H](OC)COC(=O)[C@@H](C)COC(=O)CC=C[C@@H]1C`, the composite z-score is -0.205 (inactive) and 0.308 (inactive).

As for `COC(=O)C1=C(C)N(Cc2ccccc2)[C@]23O[C@](C(=O)OC)(C(=O)N2[C@@H]1c1ccccc1)[C@H]1CCCC(=O)[C@H]13`, the composite z-score is 0.472 (inactive) and 0.134 (inactive).

On to `Cc1ccc(S(=O)(=O)N[C@H]2COC(=O)[C@@H](C)COC(=O)[C@H](C)NC(=O)CC=C[C@H]2C)cc1`, for which the composite z-score is 0.0287 (inactive).

Consider `C=CCN(C(=O)C1N(c2c(Cl)cccc2CO)C(=O)C2C(C(=O)O)C3C=CC21O3)C(C)(C)C` (stereo unspecified), for which the composite z-score is 0.13 (inactive) and -0.96 (inactive).

With `C=CCN(CCCC)C(=O)C(c1cccs1)N(CCOCCO)C(=O)/C=C\C(=O)O` (stereo unspecified), the composite z-score is 0.455 (inactive) and 0.476 (inactive).

`CCCNC(=O)OC[C@H]1O[C@H](CCON=C(C)CCN2CCc3nc(-c4ccccc4)c(-c4ccccc4)cc3C2)C=C[C@@H]1Oc1ccc(OC)cc1`: the composite z-score is -0.377 (inactive).

As to `C=CCN(CCCC)C(=O)C1N(CCCCCCO)C(=O)C2C(C(=O)O)C3C=CC21O3` (stereo unspecified), the composite z-score is -0.489 (inactive) and -0.198 (inactive).

For `COC(=O)C1=C(C)N(Cc2ccccc2)C2=C3C(=O)N(c4ccccc4)C(=O)[C@@H]3[C@@](O)(C(=O)OC)C(=O)N2[C@@H]1c1ccccc1`, the composite z-score was 0.357 (inactive) and 0.908 (inactive).

`COc1ccc(O[C@H]2C=C[C@@H](c3ccccc3)O[C@@H]2COC(=O)CCC(C)=NO[C@H](C)c2cn([C@H](CO)Cc3ccccc3)nn2)cc1`: the composite z-score was 0.31 (inactive) and 0.164 (inactive).

Regarding `C#CCCCON=C1C[C@@H](O)[C@@H](O)[C@@H]2[C@@H]3C(=O)N(C4CCCCC4)C(=O)[C@@H]3CC[C@H]12`, the composite z-score was 0.57 (inactive).

In the case of `COC(=O)C1=C(C)N(Cc2ccccc2)[C@]23O[C@](C(=O)OC)(C(=O)N2[C@@H]1c1ccccc1)[C@H]1C(=O)N(C)C(=O)[C@H]13`, the composite z-score was 0.0247 (inactive) and -0.317 (inactive).

Regarding `C=C[C@@H](OC)[C@H](O)c1ccc(O)c(F)c1`, the composite z-score was -0.25 (inactive) and -2.1 (inactive).

The next experiment deals with XIP peptide (Xip251-270). In words: compounds binding XIP fragment 251-270 – biochemical, small-molecule microarray, fluorescence 635/667 nm, 0.5 µg/mL protein, primary screen (AID 1183). The note with it: fluorescence 635 nm, higher = more signal.
As to `C=C[C@@H](OC)[C@H](O)c1ccc(OCCO)cc1`, the composite z-score was 0.524 and 0.496.

On to `COC(=O)C1=C(C)N(Cc2ccccc2)C2=C(C(C)=O)C[C@@](O)(C(=O)OC)C(=O)N2[C@@H]1c1ccccc1`, for which the composite z-score was -0.358 and 0.645.

Regarding `CO[C@@H]1COC(=O)CC=C[C@H](C)COC(=O)[C@H](C)NC(=O)CC=C[C@H]1C`, the composite z-score was determined as 0.195.

On to `Cc1ccc(S(=O)(=O)N[C@@H]2COC(=O)CC=C[C@@H](C)[C@@H]3C=C[C@H](O)[C@@H](COC(=O)CC=C[C@H]2C)O3)cc1`, for which the composite z-score was -0.179 and 0.167.

On to `Cc1ccc(S(=O)(=O)OC[C@@H]2CN3[C@@H](CC[C@@H](C)[C@@H]3c3ccc(Br)cc3)C(=O)O2)cc1`, for which the composite z-score is 0.432 and 0.299.

Turning to `O=C1[C@H]2[C@H]3[C@H](O)[C@H](O)CC(=NOCc4ccccc4)[C@H]3CC[C@H]2C(=O)N1Cc1ccccc1`, the composite z-score amounted to 0.0748.

Turning to `C=CCN(C(=O)C(c1cccs1)N(C(=O)/C=C\C(=O)O)C(C)(C)CO)C(C)(C)C` (stereo unspecified), the composite z-score is -0.796 and 0.851.

In the case of `CON(C)C(=O)c1nnc2c3ccccc3n(S(=O)(=O)c3ccc(C)cc3)c2n1`, the composite z-score was 0.632 and 0.305.

Turning to `CCOC(=O)NN=C1C[C@@H](O)[C@@H](O)[C@@H]2[C@@H]3C(=O)N(Cc4ccc5c(c4)OCO5)C(=O)[C@@H]3CC[C@@H]12`, the composite z-score came to 0.586.

In the case of `C[C@@H]1CC[C@H]2C(=O)N3[C@@H](CC[C@@H](C)[C@@H]3c3ccc(-c4ccco4)cc3)C(=O)N2[C@H]1c1ccc(-c2ccco2)cc1`, the composite z-score was 0.827 and 0.789.

Regarding `C=CCN1C(=O)[C@]2(O[C@H](CCn3cc(CCO)nn3)[C@@H]([Si](C)(C)c3ccc(OC)cc3)[C@@H]2C)c2cc(N3C(=O)c4cccc5cccc3c45)ccc21`, the composite z-score was 0.577 and 0.719.

With `CCOC(=O)c1ccc(NC(=O)O[C@H]2[C@H](OC(=O)Nc3ccccc3)[C@H](OC(=O)Nc3ccccc3)[C@@H](OC)O[C@@H]2CO)cc1`, the composite z-score was 0.844 and 0.901.

Regarding `C=CCN(C(=O)C(c1cccs1)N(C(=O)/C=C\C(=O)O)C(C)(C)CO)c1ccc(OC)cc1` (stereo unspecified), the composite z-score was -1.17 and -0.372.

Turning to `C[C@@H]1CC[C@@H](C(=O)O)N[C@H]1c1ccc(-c2ccco2)cc1`, the composite z-score came to 0.827.

Consider `O=C(NN=C1C[C@@H](O)[C@@H](O)[C@@H]2[C@@H]3C(=O)N(Cc4ccc5c(c4)OCO5)C(=O)[C@@H]3CC[C@H]12)OCc1ccccc1`, for which the composite z-score turned out to be 0.222.

With `C[C@@H]1CN2[C@@H](CC[C@@H](C)[C@@H]2c2ccc(Br)cc2)C(=O)O1`, the composite z-score is -0.252 and 0.581.

With `CC(C)=CCCC(C)=CCON=C1C[C@@H](O)[C@@H](O)[C@@H]2[C@@H]3C(=O)N([C@@H](C)c4ccccc4)C(=O)[C@@H]3CC[C@H]12`, the composite z-score was 0.105.

With `CCOC(=O)[C@H](CC(C)C)NC(=O)CCC1CC(OC(=O)NCc2cccc3ccccc23)CC2(CCCC(COC(=O)NCc3ccccc3)O2)O1` (stereo partly specified), the composite z-score came to 0.374.

Take `CCCNC(=O)OC[C@H]1O[C@H](CCON=C(C)CCC(=O)OC[C@H]2O[C@H](C#Cc3ccccc3)C=C[C@@H]2Oc2ccc(C)cc2)C=C[C@@H]1Oc1ccc(OC)cc1`: the composite z-score is -0.439.

As for `C=CCN(CCCCC)C(=O)C1N(c2c(Cl)cccc2CO)C(=O)C2C(C(=O)O)C3C=CC21O3` (stereo unspecified), the composite z-score is -0.416 and -1.42.

With `CC(C)N1CC=CC23O[C@@H]4C=CCCOC(=O)C4[C@H]2C(=O)N(C(C)CO)[C@@H]3C1=O` (stereo partly specified), the composite z-score is 0.716 and -0.58.

Consider `CCOC(=O)[C@@H]1CC=C2CC1C(=O)N1CCC[C@@H]1[C@H]2O[Si](C)(C)C(C)(C)C` (stereo partly specified), for which the composite z-score was -1.29 and -0.354.

Regarding `CC(C)CCN1CCc2nc(-c3ccccc3)c3c(c2C1)CO[C@@H](C)C3`, the composite z-score worked out at 0.563.

Take `CCOC(=O)c1ccc(NC(=O)O[C@H]2[C@H](OC(=O)Nc3ccccc3)[C@@H](OC(=O)Nc3ccccc3)[C@@H](OC)O[C@@H]2CO)cc1`: the composite z-score was 0.928 and 0.91.

As to `COC(=O)C1=C(C)N(Cc2ccccc2)C2=C(C(=O)c3ccccc3)[C@H](c3ccccc3)[C@@](O)(C(=O)OC)C(=O)N2[C@@H]1c1ccccc1`, the composite z-score is 0.675 and 0.323.

Regarding `CCOC(=O)CCN1C(=O)[C@H]2[C@H]3[C@H](O)[C@H](O)CC(=NNC(=O)OCC)[C@@H]3CC[C@H]2C1=O`, the composite z-score was 0.466.

Turning to `C#CCN1C(/C=C/c2ccccc2)C(=O)OC[C@H]1c1ccccc1` (stereo partly specified), the composite z-score is -0.0814 and 0.83.

`Cc1cc2c(nc1C)CCCN2CC(C)ON=C[C@@H](C)[C@H](OCc1ccccc1)C(C)C` (stereo partly specified): the composite z-score was -0.0166.

On to `CO[C@H]1COC(=O)CC=C[C@H](C)[C@H](OC)COC(=O)[C@@H](C)COC(=O)CC=C[C@@H]1C`, for which the composite z-score was 0.602 and -0.337.

As to `COC(=O)C1=C(C)N(Cc2ccccc2)[C@]23O[C@](C(=O)OC)(C(=O)N2[C@@H]1c1ccccc1)[C@H]1CCCC(=O)[C@H]13`, the composite z-score was -0.0169 and 0.279.

For `Cc1ccc(S(=O)(=O)N[C@H]2COC(=O)[C@@H](C)COC(=O)[C@H](C)NC(=O)CC=C[C@H]2C)cc1`, the composite z-score is -0.188.

Turning to `C=CCN(C(=O)C1N(c2c(Cl)cccc2CO)C(=O)C2C(C(=O)O)C3C=CC21O3)C(C)(C)C` (stereo unspecified), the composite z-score was 0.106 and -0.591.

For the molecule `C=CCN(CCCC)C(=O)C(c1cccs1)N(CCOCCO)C(=O)/C=C\C(=O)O` (stereo unspecified), the composite z-score is -0.836 and -0.765.

For `CCCNC(=O)OC[C@H]1O[C@H](CCON=C(C)CCN2CCc3nc(-c4ccccc4)c(-c4ccccc4)cc3C2)C=C[C@@H]1Oc1ccc(OC)cc1`, the composite z-score turned out to be 0.201.

As to `C=CCN(CCCC)C(=O)C1N(CCCCCCO)C(=O)C2C(C(=O)O)C3C=CC21O3` (stereo unspecified), the composite z-score was -0.838 and -0.558.

Regarding `COC(=O)C1=C(C)N(Cc2ccccc2)C2=C3C(=O)N(c4ccccc4)C(=O)[C@@H]3[C@@](O)(C(=O)OC)C(=O)N2[C@@H]1c1ccccc1`, the composite z-score was 0.673 and 0.243.

As for `COc1ccc(O[C@H]2C=C[C@@H](c3ccccc3)O[C@@H]2COC(=O)CCC(C)=NO[C@H](C)c2cn([C@H](CO)Cc3ccccc3)nn2)cc1`, the composite z-score was 0.238 and 0.548.

For the molecule `C#CCCCON=C1C[C@@H](O)[C@@H](O)[C@@H]2[C@@H]3C(=O)N(C4CCCCC4)C(=O)[C@@H]3CC[C@H]12`, the composite z-score amounted to 0.545.

As to `COC(=O)C1=C(C)N(Cc2ccccc2)[C@]23O[C@](C(=O)OC)(C(=O)N2[C@@H]1c1ccccc1)[C@H]1C(=O)N(C)C(=O)[C@H]13`, the composite z-score is 0.706 and -0.282.

With `C=C[C@@H](OC)[C@H](O)c1ccc(O)c(F)c1`, the composite z-score is 0.116 and 0.444.
